Measurements: publication PMC7826789 (International Journal of Molecular Sciences, 2021)

Assays:
Details in all cases: Compound Concentration (nM):1000
LRRK2 = tested on: LRRK2
LTK = tested on: LTK
LYN = tested on: LYN
LZK = tested on: T1, LZK
T1 construct: gene MAP3K13

MAK = tested on: MAK
MAP3K15 = tested on: MAP3K15
MAP3K1 = tested on: MAP3K1
MAP3K2 = tested on: MAP3K2
MAP3K3 = tested on: MAP3K3
MAP3K4 = tested on: MAP3K4
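Also: KINOMEscan scanMAX binding as percent activity remaining versus control; lower means stronger binding.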

SMILES	Percent Control (LRRK2)	Percent Control (LTK)	Percent Control (LYN)	Percent Control (LZK)	Percent Control (MAK)	Percent Control (MAP3K15)	Percent Control (MAP3K1)	Percent Control (MAP3K2)	Percent Control (MAP3K3)	Percent Control (MAP3K4)
COc1cccc(-c2c[nH]c3c(N/N=C/c4ccncc4)ncnc23)c1 [GW814408X]	100%	98%	50%	93%	100%	100%	92%	65%	57%	100%
CN(C)c1cc2c(Nc3ccc4c(cnn4Cc4ccccc4)c3)ncnc2cn1 [GW282974X]	97%		89%	100%	98%	100%		90%	73%	88%
CC1=C(C(=O)Nc2ccc3[nH]ncc3c2)C(c2ccc3ccccc3c2)CC(=O)N1 (centres unmarked) [GSK270822A]	100%	100%	66%	72%	100%	73%	68%	60%	84%	100%
Cc1cc(O)cc(C)c1/C=C/c1cncc(C(N)=O)c1 [GW435821X]	81%	100%	38%	100%	100%	100%	65%	79%	59%	100%
CCc1ccc(Oc2nccc(-c3c(-c4ccc(F)cc4)ncn3C3CCNCC3)n2)cc1 [SB-242719]	100%	95%	100%	95%	100%	91%	67%	98%	66%	93%
COc1cc(N2CCN(C(C)C)CC2)ccc1Nc1nc(Nc2ccc(F)cc2C(=O)NC[C@@H](O)CO)c2cc[nH]c2n1 [GSK1392956A]	12%	66%	92%	100%	100%	93%	86%	100%	88%	94%
COc1cc(/C=N/Nc2ncnc3[nH]ncc23)ccc1O [GW578748X]	54%	100%	86%	100%	100%	96%	49%	67%	85%	93%
CC(C)COC(=O)c1ccc2c(c1)/C(=C/Nc1ccc(S(N)(=O)=O)cc1)C(=O)N2 [GW416981X]	56%	100%	100%	100%	100%	100%	67%	66%	90%	100%
COc1ccc2c(-c3ccnc(Nc4cccc(OC(F)(F)F)c4)n3)cnn2n1 [GW810372X]	72%	100%	100%	100%	100%	100%	70%	96%	90%	71%
COc1ccc(COc2ccc(Cc3cnc(N)nc3N)cc2OC)cc1 [GW632580X]	83%	86%	100%	77%	89%	95%	65%	97%	91%	90%
NS(=O)(=O)c1ccc(N/N=C2\C(=O)Nc3ccc(Cl)cc32)cc1 [GW280670X]	72%	100%	90%	100%	100%	100%	63%	100%	100%	100%
C[C@@H](Oc1cc(-n2cnc3ccc(OC4CCN(C)CC4)cc32)sc1C(N)=O)c1ccccc1Cl [GSK579289A]	77%	24%	93%	78%	100%	95%	41%	83%	65%	67%
COc1cc2ncn(-c3cc(O[C@H](C)c4ccccc4Cl)c(C(N)=O)s3)c2cc1OC [GSK237701A]	70%	26%	81%	70%	100%	100%	2.6%	84%	83%	100%
Cl.O=C(O[C@H]1CN[C@H](C#Cc2cc3ncnc(Nc4ccc5c(cnn5Cc5ccccc5)c4)c3s2)C1)N1CCOCC1 [GSK200398A]	97%	85%	76%	100%	100%	95%	56%	97%	89%	82%
Cl.c1ccc(Cc2nc3ccc(Nc4ncnc5ccccc45)cc3[nH]2)cc1 [GR269666A]	100%	100%	93%	100%	100%	100%	100%	100%	100%	100%
COc1ccc2[nH]c3c4[nH]c5ccc(OC)cc5c4c4c(c3c2c1)C(=O)NC4=O [GW296115X]	2.8%	58%	69%	77%	82%	64%	71%	85%	59%	100%
Cl.O=C(Nc1ccc(Oc2ccc3[nH]c(NC(=O)c4ccco4)nc3c2)cc1)Nc1cc(C(F)(F)F)ccc1F [GW683134A]	28%	6.2%	29%	100%	100%	90%	53%	100%	85%	86%
CCS(=O)(=O)c1ccc(OC)c(Nc2ncc(-c3cccc(OC)c3)o2)c1 [GW580509X]	100%	100%	53%	100%	100%	100%	68%	100%	100%	100%
COc1cc(C)c(N(C)C(=O)CN(C)C)cc1Nc1nc(Nc2cccc(F)c2C(N)=O)c2cc[nH]c2n1 [GSK2219385]	11%	74%	100%	80%	100%	98%	83%	93%	67%	90%
C/C(Nc1ccc(S(N)(=O)=O)cc1)=C1/C(=O)Nc2ccccc21 [GW335962X]	55%	78%	87%	97%	98%	93%	62%	53%	55%	100%

SMILES	Percent Control (LRRK2)	Percent Control (LTK)	Percent Control (LYN)	Percent Control (LZK)	Percent Control (MAK)	Percent Control (MAP3K15)	Percent Control (MAP3K1)	Percent Control (MAP3K2)	Percent Control (MAP3K3)	Percent Control (MAP3K4)
NS(=O)(=O)c1ccc(N/N=C2\C(=O)Nc3ccc(C(=O)NCCc4c[nH]cn4)cc32)cc1 [GW300660X]	78%	100%	100%	100%	100%	100%	47%	82%	96%	100%
Cl.O=C(Nc1ccc(Oc2ccc3[nH]c(NC(=O)c4ccccc4)nc3c2)cc1)Nc1cc(C(F)(F)F)ccc1F [GW709042A]	39%	9.5%	72%	100%	100%	100%	57%	100%	84%	100%
COc1cc(C=NNc2ncnc3c2cnn3-c2ccccc2)ccc1O [GW513184X]	100%	100%	74%	98%	78%	100%	100%	99%	73%	100%
CN(C)CCNC(=O)Nc1ccc(N(C)c2ccnc(Nc3ccc(CS(C)(=O)=O)cc3)n2)cc1.Cl [GW830900A]	83%	100%	100%	75%	100%	100%	82%	69%	84%	99%
O=C1Nc2ccc(C(=O)c3ccco3)cc2C1=Cc1cc(Cl)c(O)c(Cl)c1 [GW406108X]	13%	93%	86%	94%	100%	90%	63%	96%	78%	100%
Cl.O=S1CCN(Cc2ccc(-c3ccc4ncnc(Nc5ccc(OCc6ccccc6)c(F)c5)c4c3)o2)CC1 [GW576924A]	98%	100%	100%	100%	100%	94%	81%	100%	100%	100%
NS(=O)(=O)c1ccc(N/N=C2\C(=O)Nc3ccc(-c4cnco4)cc32)cc1 [GW276655]	44%	100%	100%	62%	100%	75%	100%	79%	74%	82%
COC(=O)Nc1nc2ccc(Oc3ccc(NC(=O)Nc4cc(C(F)(F)F)ccc4F)cc3)cc2s1.Cl [GW693917A]	39%	18%	19%	78%	100%	100%	53%	92%	79%	80%
CCn1c(-c2nonc2N)nc2c(C#CC(C)(C)O)nc(OCCNC)cc21.Cl [GSK949675]	100%	100%	100%	91%	100%	100%	100%	6.9%	28%	100%
COc1cccc(-n2ncc3c(N/N=C/c4ccncc4)ncnc32)c1 [GW784752X]	91%	100%	58%	100%	100%	97%	70%	100%	84%	89%
Nc1ncnc2occ(-c3ccc(NC(=O)Nc4cc(C(F)(F)F)ccc4F)cc3)c12 [GW770249X]	77%	4.5%	29%	100%	100%	100%	51%	91%	91%	94%
NS(=O)(=O)c1ccc(N/N=C2\C(=O)Nc3ccc(C(=O)NCc4ccncc4)cc32)cc1 [GW300657X]	69%	100%	81%	72%	100%	80%	67%	87%	72%	99%
CN1CCN(C(=O)c2ccc(NC(=O)Nc3ccc(N(C)c4ccnc(Nc5ccc(CS(C)(=O)=O)cc5)n4)cc3)cc2)CC1.Cl [GW830263A]	74%	85%	71%	70%	64%	86%	83%	38%	57%	4%
COc1ccc2cc(-c3c(-c4ccncc4)nc(-c4ccc(S(C)(=O)=O)cc4C)n3C)ccc2c1 [SB-633825]	96%	23%	66%	65%	86%	83%	60%	60%	79%	90%
COc1ccccc1-c1cc(/C=C2\C(=O)Nc3ncc(Br)cc32)cc(Br)c1O [GW442130X]	100%	100%	100%	84%	100%	89%	99%	100%	100%	100%
NS(=O)(=O)c1ccc(Nc2ncc(-c3ccccc3)o2)cc1 [GW572399X]	76%	100%	100%	100%	100%	99%	59%	87%	100%	100%
CC1=C(C(=O)Nc2ccc3[nH]ncc3c2)C(c2ccc(Cl)c(Cl)c2)CC(=O)N1 (centres unmarked) [GSK299115A]	96%	84%	100%	79%	100%	84%	76%	85%	85%	100%
CCS(=O)(=O)c1ccc(OC)c(Nc2ncc(-c3cccc(F)c3)o2)c1 [GW621970X]	90%	100%	36%	100%	100%	95%	80%	100%	100%	100%
COc1cc2ncnc(Nc3ccc4c(cnn4Cc4ccccc4)c3)c2cc1OC.Cl [GW282449A]	100%	46%	46%	100%	100%	98%	84%	100%	100%	100%
O=C(Nc1n[nH]c2nc(-c3ccc(O)cc3)c(Br)cc12)C1CC1 [SB-725317]	89%	60%	100%	100%	39%	94%	60%	84%	97%	100%
